{
  "source": "PubChem BioAssay",
  "note": "Values without a mark were called inactive. Calls of active or inactive are those of the source.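 How the source made its calls, unless noted: active means compound whose remaining NAD level is above about 45 nM (limit read from the data); inactive means the rest.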",
  "data": [
    {"molecular_target": "NAD(+) hydrolase SARM1 (Homo sapiens) (UniProt Q6SZW1)", "sequence (Q6SZW1 whole entry, looked up)": "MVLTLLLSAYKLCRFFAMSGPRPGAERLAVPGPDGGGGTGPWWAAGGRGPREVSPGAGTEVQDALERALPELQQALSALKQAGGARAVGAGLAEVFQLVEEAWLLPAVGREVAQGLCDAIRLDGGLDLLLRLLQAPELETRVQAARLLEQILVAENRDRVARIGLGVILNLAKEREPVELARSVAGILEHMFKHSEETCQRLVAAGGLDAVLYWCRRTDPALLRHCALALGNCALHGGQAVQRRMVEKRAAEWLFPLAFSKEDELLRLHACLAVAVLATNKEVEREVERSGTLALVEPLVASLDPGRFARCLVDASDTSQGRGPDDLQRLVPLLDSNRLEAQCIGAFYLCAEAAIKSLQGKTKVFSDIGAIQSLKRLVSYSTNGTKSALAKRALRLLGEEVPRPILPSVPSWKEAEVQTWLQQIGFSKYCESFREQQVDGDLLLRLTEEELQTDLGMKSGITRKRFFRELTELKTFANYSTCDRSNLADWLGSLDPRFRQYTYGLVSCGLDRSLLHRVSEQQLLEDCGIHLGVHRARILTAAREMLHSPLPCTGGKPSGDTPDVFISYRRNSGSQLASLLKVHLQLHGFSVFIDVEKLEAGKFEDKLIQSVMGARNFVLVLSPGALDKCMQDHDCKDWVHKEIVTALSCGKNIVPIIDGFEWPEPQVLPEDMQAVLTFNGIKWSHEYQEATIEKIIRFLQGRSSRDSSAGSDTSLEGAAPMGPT", "assay": "SARM1 TIR NADase inhibitors, cell lysate, NAD-Glo luminescence (AID 1508614);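 further: higher remaining NAD means stronger inhibition of SARM1 NADase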", "conditions": "SAM-TIR HEK293T lysate NADase, at 1 µM, active compounds read high", "units": {"remaining NAD": "nM"}, "values": [
      {"smiles": "CC(C)(C)c1ccc(C(O)CCCN2CCC(C(O)(c3ccccc3)c3ccccc3)CC2)cc1", "note": "(centres undefined)", "remaining NAD": 10},
      {"smiles": "O=C(O)COCCN1CCN(C(c2ccccc2)c2ccc(Cl)cc2)CC1", "note": "(centres undefined)", "remaining NAD": 10},
      {"smiles": "CC(C)c1c(C(=O)Nc2ccccc2)c(-c2ccccc2)c(-c2ccc(F)cc2)n1CC[C@@H](O)C[C@@H](O)CC(=O)O", "remaining NAD": 10},
      {"smiles": "Cc1ccc(/C(=C\\CN2CCCC2)c2ccccn2)cc1", "remaining NAD": 10},
      {"smiles": "CC(C)(C)CC(C)(C)c1ccc(OCCOCC[N+](C)(C)Cc2ccccc2)cc1", "remaining NAD": 13},
      {"smiles": "Clc1ccccc1CN1CCc2sccc2C1", "remaining NAD": 10},
      {"smiles": "C[N+]1(C)CCC(OC(=O)C(O)(c2ccccc2)C2CCCC2)C1", "note": "(centres undefined)", "remaining NAD": 10},
      {"smiles": "CN1[C@@H]2CC(OC(=O)[C@H](CO)c3ccccc3)C[C@H]1[C@@H]1O[C@@H]12", "note": "(some centres undefined)", "remaining NAD": 10},
      {"smiles": "CC(C)(C(=O)O)c1ccc(C(O)CCCN2CCC(C(O)(c3ccccc3)c3ccccc3)CC2)cc1", "note": "(centres undefined)", "remaining NAD": 10},
      {"smiles": "CC(C)n1c(/C=C/[C@@H](O)C[C@@H](O)CC(=O)O)c(-c2ccc(F)cc2)c2ccccc21", "remaining NAD": 10},
      {"smiles": "CN(C)C(=N)N=C(N)N", "remaining NAD": 10},
      {"smiles": "O=C(O)c1cn(C2CC2)c2cc(N3CCNCC3)c(F)cc2c1=O", "remaining NAD": 10},
      {"smiles": "O=S(=O)(c1cccc2cnccc12)N1CCCNCC1", "remaining NAD": 10},
      {"smiles": "CS(=O)(=O)c1ccc([C@@H](O)[C@@H](CF)NC(=O)C(Cl)Cl)cc1", "remaining NAD": 10},
      {"smiles": "NCCCC(O)(P(=O)(O)O)P(=O)(O)O", "remaining NAD": 10},
      {"smiles": "CC1(C)[C@H](C(=O)O)N2C(=O)C[C@H]2S1(=O)=O", "remaining NAD": 10}
    ]},
    {"molecular_target": "Mitogen-activated protein kinase 7 (Homo sapiens) (UniProt Q13164)", "sequence (Q13164 whole entry, looked up, the tested form may be a part)": "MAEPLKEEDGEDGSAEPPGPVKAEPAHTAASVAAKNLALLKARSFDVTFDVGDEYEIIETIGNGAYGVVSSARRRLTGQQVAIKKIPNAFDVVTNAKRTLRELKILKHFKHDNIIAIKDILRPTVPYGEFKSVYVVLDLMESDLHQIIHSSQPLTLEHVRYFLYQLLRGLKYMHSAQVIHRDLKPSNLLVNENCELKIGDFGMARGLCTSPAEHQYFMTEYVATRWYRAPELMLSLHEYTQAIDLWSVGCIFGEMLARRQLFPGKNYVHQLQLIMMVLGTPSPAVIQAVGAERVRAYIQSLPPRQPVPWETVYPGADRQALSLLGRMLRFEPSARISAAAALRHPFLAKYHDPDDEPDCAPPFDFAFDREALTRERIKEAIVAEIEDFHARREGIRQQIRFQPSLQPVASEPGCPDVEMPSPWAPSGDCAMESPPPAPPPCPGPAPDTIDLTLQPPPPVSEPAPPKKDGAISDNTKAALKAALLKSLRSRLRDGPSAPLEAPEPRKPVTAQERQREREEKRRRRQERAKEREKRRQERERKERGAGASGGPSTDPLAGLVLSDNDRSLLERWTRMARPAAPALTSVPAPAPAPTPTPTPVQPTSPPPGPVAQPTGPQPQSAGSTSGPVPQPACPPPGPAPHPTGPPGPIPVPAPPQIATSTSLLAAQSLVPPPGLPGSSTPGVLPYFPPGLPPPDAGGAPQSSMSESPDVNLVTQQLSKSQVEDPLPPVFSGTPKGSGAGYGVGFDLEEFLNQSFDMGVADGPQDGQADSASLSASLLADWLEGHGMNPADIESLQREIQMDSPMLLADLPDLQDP", "assay": "ERK5 transactivation activators in reporter cells, primary screen, cell-based, HTS (AID 1508626;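 active means luciferase signal above three times the same-plate solvent-only control wells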;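 further: luciferase driven by Gal4-ERK5 fusion binding five Gal4 sites before minimal TATA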)", "conditions": "HeLa Gal4-ERK5 transactivation, 18 h, at 5 µM, active compounds read high", "values": [
      {"smiles": "CC(C)(C)c1ccc(C(O)CCCN2CCC(C(O)(c3ccccc3)c3ccccc3)CC2)cc1", "note": "(centres undefined)", "luciferase signal": "108 AU"},
      {"smiles": "O=C(NCC1CCCCN1)c1cc(OCC(F)(F)F)ccc1OCC(F)(F)F", "note": "(centres undefined)", "luciferase signal": "68 AU"},
      {"smiles": "O=C(O)COCCN1CCN(C(c2ccccc2)c2ccc(Cl)cc2)CC1", "note": "(centres undefined)", "luciferase signal": "76 AU"},
      {"smiles": "CC(C)c1c(C(=O)Nc2ccccc2)c(-c2ccccc2)c(-c2ccc(F)cc2)n1CC[C@@H](O)C[C@@H](O)CC(=O)O", "luciferase signal": "28 AU"},
      {"smiles": "Cc1ccc(/C(=C\\CN2CCCC2)c2ccccn2)cc1", "luciferase signal": "152 AU"},
      {"smiles": "CC(C)(C)CC(C)(C)c1ccc(OCCOCC[N+](C)(C)Cc2ccccc2)cc1", "luciferase signal": "44 AU"},
      {"smiles": "Clc1ccccc1CN1CCc2sccc2C1", "luciferase signal": "52 AU"},
      {"smiles": "CN1[C@@H]2CC(OC(=O)[C@H](CO)c3ccccc3)C[C@H]1[C@@H]1O[C@@H]12", "note": "(some centres undefined)", "luciferase signal": "88 AU"},
      {"smiles": "CC(C)(C(=O)O)c1ccc(C(O)CCCN2CCC(C(O)(c3ccccc3)c3ccccc3)CC2)cc1", "note": "(centres undefined)", "luciferase signal": "40 AU"},
      {"smiles": "CN(C)C(=N)N=C(N)N", "luciferase signal": "508 AU (active)"},
      {"smiles": "O=C(O)c1cn(C2CC2)c2cc(N3CCNCC3)c(F)cc2c1=O", "luciferase signal": "76 AU"},
      {"smiles": "CS(=O)(=O)c1ccc([C@@H](O)[C@@H](CF)NC(=O)C(Cl)Cl)cc1", "luciferase signal": "136 AU"},
      {"smiles": "NCCCC(O)(P(=O)(O)O)P(=O)(O)O", "luciferase signal": "144 AU"}
    ]}
  ]
}
